Test results published in PubChem BioAssay AID1159580 (chemical genetic matrix, 2015).
Out of some 5,500 compounds screened, about 2,000 (36%) were called active. Another 18% or so got no clear call; they are omitted. No stated cut-off is given here; in the data, active means normalized growth mostly below about 0.91 (no sharp cut-off); inconclusive means no clear call, values can overlap the other calls; inactive means mostly above about 0.92. Some of the results follow.

Assay: chemical genetic growth profiling, strain panel (AID 1159580);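 further: tested at 20 µM; growth read once vehicle control cultures reached saturation at 30 °C; 1 = growth at the plate median or of vehicle wells; lower values mean less growth of the strain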
Conditions: S. cerevisiae deletion strains, growth OD

Measured: normalized growth

Oc1ccc2c3c1O[C@H]1c4[nH]c5c(c4C[C@@]4(O)[C@@H](C2)N(CC2CC2)CC[C@]314)C[C@@]1(O)[C@H]2Cc3ccc(O)c4c3[C@@]1(CCN2CC1CC1)[C@H]5O4
inactive: locus YAL013W, strain DEP1, active compounds read low 0.969 | locus YAL040C, strain CLN3, active compounds read low 1 | locus YCL061C, strain MRC1 (second series), active compounds read low 0.962 | locus YDR363W, strain ESC2, active compounds read low 1.02 | locus YER002W, strain NOP16, active compounds read low 0.996 | locus YGR078C, strain PAC10, active compounds read low 0.986 | locus YMR263W, strain SAP30, active compounds read low 0.982 | locus YMR307W, strain GAS1, active compounds read low 1.03 | locus YNL175C, strain NOP13, active compounds read low 1 | locus YNL197C, strain WHI3, active compounds read low 0.978 | locus YNL224C, strain SQS1, active compounds read low 1 | locus YNL322C, strain KRE1, active compounds read low 0.958 | locus YOR083W, strain WHI5 (second series), active compounds read low 1.01 | locus YPL241C, strain CIN2, active compounds read low 0.968
